Assay outcomes: PubChem BioAssay, National Center for Advancing Translational Sciences (NCATS)
The list is not random: actives were taken first. Their share in the collection is about 10%.
HPGD inh: blocks human HPGD enzyme activity | purified HPGD, NADH fluorescence kinetic, PGE2 substrate | AID 894 | 4.3% of 150,000 active | Potency, µM, hits mostly inhibitors | P15428
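NADH formation kinetics: reaction with 30 uM PGE2 and 1 mM NAD+ (final), 20 nM enzyme, Tris-HCl pH 8 with Tween 20, after 15 min compound preincubation at room temperature. Fluorescence change, last versus first of five reads.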
12-hLO inh: blocks human 12-lipoxygenase activity | P18054 | purified 12-hLO, xylenol orange hydroperoxide absorbance | Potency, µM (doses to about 57.1 µM), hits mostly inhibitors | 0.12% of 150,000 active; active = well fitted inhibition curve with a large enough effect; inconclusive = small, poorly fitted or top-dose-only effect; note: nearly all actives have a fitted effect of over 55% in size
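Purified human 12hLO (150 nM final) was preincubated with compounds for 15 min at room temperature in 25 mM Hepes pH 7.0, 0.01% Triton X-100, then reacted with 40 uM arachidonic acid for 30 min. Hydroperoxide was detected with ferrous iron/xylenol orange.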
LMNA splice mod: modulators of lamin A splicing; HeLa LMNA splicing GFP/RFP minigene ratio, 48 h; Potency, µM (titrated, usually from 46.1 µM), hits mostly inhibitors; 0.01% of 200,000 active; active = well fitted inhibition curve with a large enough effect in the signal ratio, with a control signal flat, not every such curve was filed as active; inconclusive = small, poorly fitted or top-dose-only effect, or effect the other way, or a change in a side signal; the % refers to the signal ratio
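S3 HeLa stable clones carrying a lamin A-EGFP splicing minigene plus DsRed2 were seeded at 600 cells/well in Opti-MEM with 2% FBS, pin-dosed and incubated 48 h at 37°C. Acumen cytometry (488 nm) gave the GFP/RFP total-intensity ratio.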
PNC assembly inh: perinucleolar compartment assembly inhibition; activity change (PNC), negative = inhibition, % at 10 µM; PC3M PTB-GFP, PNC prevalence imaging, 16 h; hits give low values; AID 2417; 3.1% of 140,000 active;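 active = readout at or below -70, meaning at least 70% loss of cells showing the perinucleolar compartment, a nuclear body marking cancer cells; inconclusive = readout between -30 and a set limit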
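Read-out is percentage of cells bearing a perinucleolar compartment, from automated 20x imaging of fixed, Hoechst-stained PC3M PTB-GFP cells. Cells were seeded 4 h, then exposed 16 h to compound (23 nl of library stock) in duplicate plates.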
ALDH1A1 block: blocks purified human ALDH1A1 activity; P00352; AID 1030; 7.3% of 220,000 active; Purified ALDH1A1, NADH fluorescence, propionaldehyde substrate; Potency, µM (top dose mostly 75.3 µM), hits mostly inhibitors
Target sequence (P00352 whole entry, looked up): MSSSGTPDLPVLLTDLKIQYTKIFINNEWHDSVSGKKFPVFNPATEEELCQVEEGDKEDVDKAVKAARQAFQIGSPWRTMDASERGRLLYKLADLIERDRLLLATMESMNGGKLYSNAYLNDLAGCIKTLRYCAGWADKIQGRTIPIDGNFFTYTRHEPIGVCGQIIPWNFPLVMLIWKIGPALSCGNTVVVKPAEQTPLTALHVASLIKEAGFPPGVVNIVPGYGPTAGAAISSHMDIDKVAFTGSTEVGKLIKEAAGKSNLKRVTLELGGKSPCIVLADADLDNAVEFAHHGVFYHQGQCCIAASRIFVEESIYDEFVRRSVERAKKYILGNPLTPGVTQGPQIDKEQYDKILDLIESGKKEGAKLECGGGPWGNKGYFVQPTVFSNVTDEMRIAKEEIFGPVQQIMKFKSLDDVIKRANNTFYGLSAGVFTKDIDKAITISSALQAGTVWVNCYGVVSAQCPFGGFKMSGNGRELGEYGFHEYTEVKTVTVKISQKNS
Numbers stand for hits; . = inactive; ? = inconclusive; / = no result given; [ ] = dose if it differs, or a comment. Unless noted, calls come from the whole dose curve; as a rule, active = well fitted inhibition curve with a large enough effect (not every such curve was filed as active); inconclusive = small, poorly fitted or top-dose-only effect, or another doubt; inactive = no such curve, though single readings can be large or run the other way.

SMILES | HPGD inh | 12-hLO inh | LMNA splice mod | PNC assembly inh | ALDH1A1 block
COC(=O)[C@@H]1C[C@H]1[C@@H](NS(=O)(=O)c1ccc(-c2ccccc2)cc1)c1ccccc1 | . | . | / | / | .
CCCCC(c1nnnn1CC1CCCO1)N1CCN(Cc2ccccc2)CC1 (configuration not stated) | . | . | . | -100 | ?
Cc1ccc(N=C2NC(=O)CS2)c(C)c1 | . | . | . | . | .
Cc1c(Cl)cccc1NC(=S)NCCC(c1ccccc1)c1ccccc1 | . | 7.9µM | ? | ? | ?
CCCCNC(=S)Nc1cccc2cnccc12 | / | . | ? | . | ?
O=C(NCc1cccs1)C(=O)NCC1OCCCN1S(=O)(=O)c1ccccc1 (configuration not stated) | . | . | . | -90 | .
O=C(c1ccncc1)N1CCC2(CCCN(Cc3nccs3)C2)CC1 | . | . | / | / | .
O=C(COc1ccccc1)NC(=S)Nc1cccc(NC(=O)c2ccccc2Cl)c1 | / | . | . | . | 10µM
COc1ccc(CC(=S)N2CCOCC2)cc1F | . | . | . | . | .
COCCn1c(C)cc(O)c(C(c2ccccc2OC)N2CCN(c3ccccc3)CC2)c1=O (configuration not stated) | / | / | . | / | /
CC(Oc1ccccc1)C(=O)NC1CCN(Cc2ccccc2)CC1 (configuration not stated) | . | . | . | -84 | .
Cc1ccc(O)c(NC(=O)COCc2cc(-c3ccco3)on2)c1 | / | / | . | / | /
COc1ccc(S(=O)(=O)Nc2ccccc2C(=O)NC(C)(C)C)cc1OC | ? | . | . | -112 | ?
COc1cccc(NC(=O)Cn2c(CCC(=O)O)ccc2-c2ccccc2)c1 | / | / | / | / | .
O=C(c1ccco1)N1CCN(CCOCCOc2cccc3ccccc23)CC1 | . | . | . | -80 | .
CCC(CC)=NNc1cccc([N+](=O)[O-])c1 | ? | ? | . | . | 28µM
O=c1cc(CSc2nnnn2-c2ccccc2)nc2sccn12 | / | / | . | / | 13µM
OC[C@H]1O[C@@H](O[C@@H]2[C@@H](CO)O[C@](O)(CO)[C@H]2O)[C@H](O)[C@@H](O)[C@H]1O | . | . | / | / | .
COc1ccc(CN(C(=O)c2nsc(Cl)c2Cl)C(C(=O)NC2CCCCC2)c2ccc(OC)cc2)cc1 (configuration not stated) | . | . | . | . | 7.1µM
CC1CCN(C(=O)c2ccc(NC(=O)C3CCCO3)cc2)CC1 (configuration not stated) | 0.71µM | . | . | ? | ?
COc1ccc(-c2cc(C(=O)N/N=C/c3ccc(O)cc3)[nH]n2)cc1 | ? | . | / | / | 13µM
CCN(CC)CCCN1C=C2C(=O)C(C)(OC(=O)c3cccs3)C(=O)C=C2C=C1CCCC(=O)OC (configuration not stated) | . | .[11.4 µM] | .[9.22 µM] | / | .[13.5 µM]
Oc1ccc2ccccc2c1/C=C\c1ccc2c(Br)cc(Br)c(O)c2n1 | . | .[11.4 µM] | / | / | .[13.5 µM]
CCCN(CCC)C(=O)c1c[nH]c2ccc(S(=O)(=O)N(C)c3ccc(Cl)cc3)cc2c1=O | / | / | . | / | /
CO/C=C\C=C/c1nnn(-c2ccc(Cl)cc2)n1 | . | . | ? | -94 | 25µM
SMILES | HPGD inh | 12-hLO inh | LMNA splice mod | PNC assembly inh | ALDH1A1 block
O=C1Nc2ccccc2C(=O)N2CCC[C@@H]12 | . | / | / | / | .
O=C(CCC1N=C2c3ccccc3N=C(SCc3cccc(F)c3)N2C1=O)NC1CCCCC1 (configuration not stated) | / | / | . | / | /
Cc1nc2oc3c(NCc4ccccc4)ncnc3c2c2c1COC(C)(C)C2 | ? | . | . | . | ?
COc1ccc(CCNC(=O)C(=O)NCc2ccc(C)cc2)cc1OC | . | . | . | ? | 3.2µM
COc1ccc(CCNC(=O)c2nc(-c3ccc(Cl)cc3)n3c2CCCCC3)c(OC)c1 | / | / | . | / | /
O=C(Nc1ccc(OC(F)(F)F)cc1)NC1COc2ccccc2C1 (configuration not stated) | / | / | . | / | /
N#C/C(=C(/O)CCl)c1nnc2n1CCCCC2 | / | / | . | / | ?
CC(=O)Oc1ccccc1N(C(C)=O)S(=O)(=O)c1ccc2ccccc2c1 | / | / | / | / | .
COc1ccc(NC(=O)N2CC3(CCN(C(=O)c4ccc(OC)cc4)CC3)C2)cc1 | . | . | / | / | .
O=S(=O)(Nc1nc2ccc(S(=O)(=O)N3CCCCC3)cc2s1)c1ccccc1 | 8.9µM | . | . | . | 0.35µM
CC#CCN1c2ccccc2[C@]23C[C@@H](C(=O)OC)N(S(=O)(=O)c4ccc(OC)cc4)C2=NC(C(=O)OC)=C(C(=O)OC)[C@H]13 | . | .[11.4 µM] | ? | / | .[13.5 µM]
CCOC(=O)c1ccc(NC(=S)NCCc2ccc(F)cc2)cc1 | / | / | / | / | .
CC(C)C(NC(=O)c1ccccc1)C(=O)NC1=NCCS1 (configuration not stated) | . | . | . | ? | .
O=C(N/N=C/c1cc(Cl)ccc1O)C(=O)Nc1ccccc1OC(F)(F)C(F)F | . | . | ? | -90 | .
O=C(Cc1ccccc1)Nc1ccc(Br)c(Cl)c1 | . | . | ? | -82 | 16µM
CCC(O)c1cc2c(cc1NC(=O)c1ccccc1F)OCCO2 (configuration not stated) | / | / | . | / | /
CCCn1nnnc1SCC(=O)c1ccc2c(c1)OCCO2 | . | . | . | ? | 3.2µM
CC(C)(C)c1ccc(NC(=O)N2CCCN(c3ccc([N+](=O)[O-])cn3)CC2)cc1 | / | / | ? | / | 15.8µM
CCOC(=O)CNC(=O)c1cc(-c2ccc3c(c2)OCCO3)oc1C | . | . | . | ? | ?
CC(C)CCOc1ncnc2c1sc1nc3c(cc12)CSC(C)(C)C3 | ? | . | . | . | 1.1µM
Cc1cc(C)c(C#N)c(SCC(=O)OC2CCCCC2)n1 | 16µM | . | . | -83 | 28µM
Cc1noc(C)c1-c1cc(NCc2cccs2)ncn1 | / | / | ? | / | .
CCCCC[C@H](O)/C=C/C=C/C=C/[C@H](O)C/C=C\CCCC(=O)O | . | . | / | / | .
O=C(O)c1ccc2c(c1)C(=O)N(Cc1ccc3c(c1)OCO3)C2=O | 4.5µM | . | . | . | .
O=c1c2cn[nH]c2[nH]c(=S)n1-c1cccc2ccccc12 | . | . | . | -113 | .
SMILES | HPGD inh | 12-hLO inh | LMNA splice mod | PNC assembly inh | ALDH1A1 block
O=C(CN1CCN(C(=O)C2COc3ccccc3O2)CC1)Nc1ccccc1 (configuration not stated) | / | / | / | / | .
COc1ccc(NC(=O)C2CCCO2)cc1 (configuration not stated) | 25µM | . | . | ? | .
O=C(O)c1cccc(NC(=O)c2ccc3c(c2)C(=O)N(Cc2ccco2)C3=O)c1 | / | / | . | / | ?
Cn1cccc1C(=O)Nc1nc(-c2ccccn2)cs1 | 28µM | . | ? | . | 14µM
CC(=O)C1C(c2cn(-c3ccccc3)nc2-c2cccs2)NC(=O)NC1(O)C(F)(F)F (configuration not stated) | . | . | . | . | 22.4µM
COC(=O)c1cc(NC(=O)c2ccccc2)c(=O)oc1C/C=N\OCc1ccc(Cl)cc1Cl | . | ? | . | . | ?
CCCC[C@@H]1C[C@H]1C(NC(=O)c1cccnc1)c1ccc(-c2ccccc2)cc1 (some centres not stated) | . | . | / | / | .
CN1CCN(C(c2ccc(Cl)cc2Cl)c2sc3nc(-c4ccco4)nn3c2O)CC1 (configuration not stated) | / | / | . | / | /
CC(C)Cc1nc(S(=O)(=O)c2ccc(Cl)cc2)c(N2CCOCC2)o1 | . | . | . | . | ?
CCOC(=O)C1OC1c1ccccc1 (configuration not stated) | . | . | / | / | .
c1c2c(cc3sc(N4CCOCC4)nc13)OCO2 | 28µM | . | . | . | 10µM
Cc1ccc(C2=NN(Cc3nnc(-c4ccccc4)o3)C(=O)SC2)cc1 | 11.2µM | . | ? | . | .
COCCCNC(=O)c1ccc2c(c1)OCO2 | 6.3µM | . | . | . | .
O=C(CSc1nc2ncccc2[nH]1)c1ccc(F)cc1 | . | . | . | . | ?
